# Many of the other results were omitted from the sample, so the strongest signals are more common in it than they were.
# Legend:
# Assay in all cases: glycan array binding signal (z-score within array); higher = stronger binding
# Settings in all cases: glycan notation: IUPAC condensed, linker removed
# [1] = biological target: Fuc(a1-2)Gal(b1-4)Glc
# In short: (§1)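 The binding signal is a Z-score computed within each array. Data were drawn from 3228 arrays in the Consortium for Functional Glycomics database, restricted to those with a known protein sequence. Scores were averaged over arrays of the same protein sequence at different concentrations or buffers, and over linkers, and negative values can be taken as non-binding.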
# [2] = biological target: Fuc(a1-2)[Gal(a1-3)]Gal(b1-4)Glc
# In short: as §1
# [3] = biological target: Fuc(a1-3)GlcNAc
# In short: as §1
# [4] = biological target: Fuc(a1-3)[Gal3S(b1-4)]GlcNAc
# In short: as §1
# [5] = biological target: Gal(a1-4)Gal(b1-4)Glc
# In short: as §1
# [6] = biological target: Gal(b1-3)Gal(b1-4)GlcNAc
# In short: as §1
# [7] = biological target: Gal(b1-3)GlcNAc(b1-2)Man(a1-3)[Gal(b1-3)GlcNAc(b1-2)Man(a1-6)]Man(b1-4)GlcNAc(b1-4)GlcNAc
# In short: as §1
# [8] = biological target: Gal(b1-4)GalNAc(b1-3)[Fuc(a1-2)]Gal(b1-4)GlcNAc
# In short: as §1
# [9] = biological target: Gal(b1-4)GlcNAc(b1-2)Man(a1-3)[Gal(b1-4)GlcNAc(b1-2)Man(a1-6)]Man(b1-4)GlcNAc(b1-4)GlcNAc
# In short: as §1
# [10] = biological target: Gal3S(b1-4)GlcNAc
# In short: as §1
# [11] = biological target: Gal3S4S(b1-4)GlcNAc
# In short: as §1
# [12] = biological target: Glc(a1-6)Glc(a1-6)Glc
# In short: as §1
# [13] = biological target: GlcA(b1-3)GlcNAc
# In short: as §1
# [14] = biological target: GlcNAc(b1-3)[GlcNAc(b1-6)]Gal(b1-4)GlcNAc
# In short: as §1
# [15] = biological target: GlcNAc(b1-3)[GlcNAc(b1-6)]GalNAc
# In short: as §1
# [16] = biological target: GlcNAc(b1-4)Gal(b1-4)GlcNAc
# In short: as §1
# [17] = biological target: Kdn(a2-3)Gal(b1-4)GlcNAc
# In short: as §1
# [18] = biological target: Man(a1-2)Man(a1-2)Man(a1-6)[Man(a1-3)]Man
# In short: as §1
# [19] = biological target: Man(a1-2)Man(a1-6)[Man(a1-3)]Man(a1-6)[Man(a1-2)Man(a1-2)Man(a1-3)]Man
# In short: as §1
# [20] = biological target: Neu5Ac(a2-3)Gal(b1-3)GlcNAc(b1-3)Gal(b1-3)GlcNAc
# In short: as §1
# [21] = biological target: Neu5Ac(a2-3)Gal(b1-4)GlcNAc(b1-3)Gal(b1-4)GlcNAc(b1-3)Gal(b1-4)GlcNAc
# In short: as §1
# [22] = biological target: Neu5Ac(a2-3)Gal(b1-4)GlcNAc(b1-3)Gal(b1-4)[Fuc(a1-3)]GlcNAc
# In short: as §1
# [23] = biological target: Neu5Ac(a2-3)Gal(b1-4)[Fuc(a1-3)]GlcNAc
# In short: as §1
# [24] = biological target: Neu5Ac(a2-3)Gal6S(b1-4)[Fuc(a1-3)]GlcNAc
# In short: as §1
# [25] = biological target: Neu5Ac(a2-6)Gal(b1-4)GlcNAc(b1-2)Man(a1-3)[Gal(b1-4)GlcNAc(b1-2)Man(a1-6)]Man(b1-4)GlcNAc(b1-4)GlcNAc
# In short: as §1
# [26] = biological target: Neu5Ac(a2-6)Gal(b1-4)GlcNAc(b1-2)Man(a1-3)[Neu5Ac(a2-6)Gal(b1-4)GlcNAc(b1-2)Man(a1-6)]Man(b1-4)GlcNAc(b1-4)GlcNAc
# In short: as §1
# [27] = biological target: Neu5Ac(a2-6)Gal(b1-4)GlcNAc(b1-3)Gal(b1-4)[Fuc(a1-3)]GlcNAc(b1-3)Gal(b1-4)[Fuc(a1-3)]GlcNAc
# In short: as §1
# [28] = biological target: Neu5Gc(a2-3)Gal(b1-3)[Fuc(a1-4)]GlcNAc
# In short: as §1
binder,measurement,setting,value
BDCA2 ex-domain (Homo sapiens) (protein) MASHHHHHHIEGRGLNDIFEAQKIEWHESLVPRGSCPTPWTSFQSSCYFISTGMQSWTKSQKNCSVMGADLVVINTREEQDFIIQNLKRNSSYFLGLSDPGGRRHWQWVDQTPYNENVTFWHSGEPNNLDERCAIINFRSSEEWGWNDIHCHVPQKSICKMKKIY,glycan array binding signal (z-score),[1],-0.318
same,glycan array binding signal (z-score),[2],-0.022
same,glycan array binding signal (z-score),[3],-0.3
same,glycan array binding signal (z-score),[4],-0.204
same,glycan array binding signal (z-score),[5],0.336
same,glycan array binding signal (z-score),[6],-0.245
same,glycan array binding signal (z-score),[7],8.6
same,glycan array binding signal (z-score),[8],-0.375
same,glycan array binding signal (z-score),[9],13.2
same,glycan array binding signal (z-score),[10],-0.181
same,glycan array binding signal (z-score),[11],1.81
same,glycan array binding signal (z-score),[12],-0.187
same,glycan array binding signal (z-score),[13],-0.1
same,glycan array binding signal (z-score),[14],-0.208
same,glycan array binding signal (z-score),[15],-0.347
same,glycan array binding signal (z-score),[16],0.139
same,glycan array binding signal (z-score),[17],0.619
same,glycan array binding signal (z-score),[18],-0.128
same,glycan array binding signal (z-score),[19],-0.559
same,glycan array binding signal (z-score),[20],-0.143
same,glycan array binding signal (z-score),[21],1.33
same,glycan array binding signal (z-score),[22],0.601
same,glycan array binding signal (z-score),[23],-0.385
same,glycan array binding signal (z-score),[24],-0.35
same,glycan array binding signal (z-score),[25],2.93
same,glycan array binding signal (z-score),[26],-0.101
same,glycan array binding signal (z-score),[27],0.319
same,glycan array binding signal (z-score),[28],-0.317
